This note sets out measurements from PubChem BioAssay (EPA / NIEHS).

Assay [1] is described as follows: ATG_CRE_CIS: Attagene CIS-FACTORIAL HepG2 Assay for human cAMP Responsive Element (CRE) binding protein 3 (AID 2282926). Conditions: HepG2 CRE cis-reporter, Attagene multiplexed mRNA; actives raise or lower the signal. The essentials: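 We dosed HepG2 cells bearing multiple cis-promoter reporter units for 24 h and measured reporter mRNA by RT-PCR with capillary electrophoresis detection. Bidirectional concentration-response fitting used DMSO as negative control.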

Assay [2] addresses CCAAT/enhancer-binding protein beta (Homo sapiens) (UniProt P17676). Description: ATG_C_EBP_CIS: Attagene CIS-FACTORIAL HepG2 Assay for human CCAAT/Enhancer Binding Protein (C/EBP) beta (AID 2282927). The following applies: HepG2 Attagene cis-factorial transcription factor reporter; actives raise or lower the signal. Summed up:
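Endogenous transcription factor activity in human liver HepG2 cells is inferred from induction of a CEBPB-linked reporter mRNA. Exposure lasts 24 h; activity is fitted in both directions relative to DMSO.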

Assay [3] is described as follows: ATG_CMV_CIS: Attagene CIS-FACTORIAL HepG2 Assay for human CMV (Internal Marker) (AID 2282928).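 Also: endpoint acts as a background internal control marker rather than a target.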 Conditions: HepG2 CMV promoter reporter, transcription factor profiling; actives raise or lower the signal. Summed up: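 After transient transfection of HepG2 with reporter transcription units driven by cis-regulatory promoters, cells receive test chemical for 24 h. Labeled reporter amplicons, digested with HpaI, are sized and quantified by capillary electrophoresis against DMSO.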

The target of assay [4] is Aryl hydrocarbon receptor (Homo sapiens) (UniProt P35869). The assay is described as follows: ATG_Ahr_CIS: Attagene CIS-FACTORIAL HepG2 Assay for human Aryl Hydrocarbon Receptor (Ahr) (AID 2282930). Conditions: HepG2 AhR cis-factorial reporter transcription; actives raise or lower the signal. The essentials: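 Transient MRTU transfection of HepG2 → 24 h compound exposure → total RNA, oligo(dT) RT → PCR, 6-FAM extension, HpaI cut → CE fluorescence. DMSO = baseline; bidirectional curve fit.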
Aryl hydrocarbon receptor (Homo sapiens), sequence (P35869 whole entry, looked up): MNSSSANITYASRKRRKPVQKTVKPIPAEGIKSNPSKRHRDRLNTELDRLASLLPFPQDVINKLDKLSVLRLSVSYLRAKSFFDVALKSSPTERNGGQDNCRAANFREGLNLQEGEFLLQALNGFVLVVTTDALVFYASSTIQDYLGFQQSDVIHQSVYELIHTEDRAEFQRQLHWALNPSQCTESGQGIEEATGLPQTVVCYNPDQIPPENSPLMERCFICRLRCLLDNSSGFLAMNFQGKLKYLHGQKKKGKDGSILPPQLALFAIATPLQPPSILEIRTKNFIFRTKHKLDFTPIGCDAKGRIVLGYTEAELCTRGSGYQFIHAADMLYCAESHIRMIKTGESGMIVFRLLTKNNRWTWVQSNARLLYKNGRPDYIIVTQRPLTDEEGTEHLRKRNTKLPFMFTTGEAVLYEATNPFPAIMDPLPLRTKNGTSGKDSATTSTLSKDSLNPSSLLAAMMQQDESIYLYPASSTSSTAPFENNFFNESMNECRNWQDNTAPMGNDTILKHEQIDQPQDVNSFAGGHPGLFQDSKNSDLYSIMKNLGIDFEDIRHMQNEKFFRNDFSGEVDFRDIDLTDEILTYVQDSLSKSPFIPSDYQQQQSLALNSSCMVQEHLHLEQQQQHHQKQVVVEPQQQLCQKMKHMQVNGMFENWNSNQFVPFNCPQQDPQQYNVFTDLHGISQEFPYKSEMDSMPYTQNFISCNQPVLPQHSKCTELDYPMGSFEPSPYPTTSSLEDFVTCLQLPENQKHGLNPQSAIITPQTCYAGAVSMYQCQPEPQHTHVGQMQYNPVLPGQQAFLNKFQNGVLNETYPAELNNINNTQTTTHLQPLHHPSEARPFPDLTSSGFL

The nature of assay [5]: ATG_AP_1_CIS: Attagene CIS-FACTORIAL HepG2 Assay for human Activator Protein 1 (AP-1) (AID 2282931). Conditions: HepG2 Attagene cis-factorial AP-1 reporter mRNA; actives raise or lower the signal. Summed up: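 HepG2 cells transiently transfected with cis-element-driven reporter transcription units, dosed for 24 hours. Reporter mRNA measured by RT-PCR, 6-FAM labelling, HpaI digestion and capillary electrophoresis. Bidirectional fitting against DMSO baseline.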

The nature of assay [6]: ATG_AP_2_CIS: Attagene CIS-FACTORIAL HepG2 Assay for human Activator Protein 2 (AP-2) (AID 2282932). Conditions: HepG2 AP-2 cis-reporter, Attagene transcription factor profiling; actives raise or lower the signal. Summed up: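 Step one: transient transfection of HepG2 with reporter transcription units. Step two: 24 h chemical exposure. Step three: RNA extraction, RT-PCR, labelled fragment analysis by capillary electrophoresis; DMSO serves as baseline.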

Assay [7] can be described thus: ATG_BRE_CIS: Attagene CIS-FACTORIAL HepG2 Assay for human Bone Morphogenetic Protein (BMP) Response Element (BRE) (AID 2282933). The following applies: HepG2 BMP response element reporter, Attagene transcription factor profiling; actives raise or lower the signal. Summed up: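 After a 24 h chemical treatment, transiently transfected HepG2 cells were lysed for RNA; reporter transcripts were quantified by fluorescent RT-PCR and capillary electrophoresis, normalised to DMSO.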

Assay [8] deals with Retinoic acid receptor alpha (Homo sapiens) (UniProt P10276). Description: ATG_DR5_RAR_CIS: Attagene CIS-FACTORIAL HepG2 Assay for human Retinoic Acid Receptor Alpha (RARE), DR5 submotif (AID 2282934).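 As to AC50: reporter responds to endogenous RAR alpha beta and gamma in HepG2 not RARA alone.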 Conditions: HepG2 Attagene cis-factorial RARE DR5 reporter, mRNA; actives raise or lower the signal. The essentials:
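Transient MRTU transfection of HepG2; 24 h compound treatment; TriZol RNA, oligo(dT) RT, PCR, FAM labelling, capillary electrophoresis. Bidirectional fit vs DMSO. Endogenous TF activity at DR5 RARE.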

The nature of assay [9]: ATG_E_Box_CIS: Attagene CIS-FACTORIAL HepG2 Assay for human Enhancer Box (E-box) (AID 2282936). The following applies: HepG2 E-box cis-reporter transcription, actives raise or lower the signal. The essentials:
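DMSO served as negative control and baseline for bidirectional fitting. Human hepatoma HepG2 cells, transiently transfected with cis-reporter constructs, were dosed 24 h; reporter mRNA read by RT-PCR and capillary electrophoresis.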

A short description of assay [10]: ATG_M_61_CIS: Attagene CIS-FACTORIAL HepG2 Assay for M61 Transcription Factor (Internal Marker) (AID 2282937). The following applies: HepG2 Attagene CIS-FACTORIAL M61 internal marker reporter; actives raise or lower the signal. The essentials:
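HepG2 cells transiently transfected with multiplexed cis-promoter reporter units reporting endogenous transcription factor activity, measured 24 h after dosing. Reporter mRNA quantified by RT-PCR and capillary electrophoresis; bidirectional fit against DMSO baseline.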

Assay [11] can be described thus: ATG_EGR_CIS: Attagene CIS-FACTORIAL HepG2 Assay for human Early Growth Response 1 (EGR1) (AID 2282938). Conditions: HepG2 Attagene CIS-FACTORIAL EGR reporter mRNA; actives raise or lower the signal. The essentials:
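HepG2 cells transiently transfected with cis-element-driven multiplexed reporter units, dosed for 24 h. EGR1-element reporter mRNA quantified by RT-PCR, 6-FAM labelling, HpaI digestion and capillary electrophoresis; bidirectional fit versus DMSO.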

A short description of assay [12]: ATG_Ets_CIS: Attagene CIS-FACTORIAL HepG2 Assay for human Erythroblast Transformation Specific (ETS) (AID 2282941). Conditions: HepG2 ETS cis-reporter transcription, actives raise or lower the signal. The essentials:
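Human HepG2 hepatoma cells were transiently transfected with promoter-driven reporter constructs and treated for 24 hours. Reporter transcripts were quantified by RT-PCR with fluorescent primer extension; bidirectional curve fitting used DMSO as reference.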

The target of assay [13] is Hepatocyte nuclear factor 3-beta (Homo sapiens) (UniProt Q9Y261). The assay is described as follows: ATG_FoxA2_CIS: Attagene CIS-FACTORIAL HepG2 Assay for human Forkhead box A2 (FOXA2) (AID 2282942). Conditions: HepG2 cis-reporter transcription factor activity, 24 h; actives raise or lower the signal. The essentials:
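HepG2 transiently transfected with a multiplexed cis-promoter reporter library read endogenous FOXA2 activity. After 24 h compound exposure, reporter mRNA was quantified by RT-PCR, HpaI digestion and capillary electrophoresis. Bidirectional fit against DMSO.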

The nature of assay [14]: ATG_FoxO_CIS: Attagene CIS-FACTORIAL HepG2 Assay for human Forkhead box O (FoxO) (AID 2282943). The following applies: HepG2 Attagene cis-reporter, FoxO element, mRNA; actives raise or lower the signal. Summed up:
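HepG2, transient MRTU transfection (cis element, endogenous TFs). Dose 24 h. TriZol RNA → oligo(dT) RT → PCR → 6-FAM primer extension → HpaI cut → CE. Gain/loss vs DMSO.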

A short description of assay [15]: ATG_GATA_CIS: Attagene CIS-FACTORIAL HepG2 Assay for human GATA Binding Protein (AID 2282944). Conditions: HepG2 GATA cis-element reporter, Attagene multiplex mRNA; actives raise or lower the signal. Summed up: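 Measures endogenous transcription factor-driven reporter mRNA in HepG2 cells transiently carrying cis-regulated constructs. 24 h dosing; RNA via oligo(dT) reverse transcription, PCR, HpaI digestion, capillary electrophoresis; fitted relative to DMSO.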

Assay [16] in a line: ATG_GLI_CIS: Attagene CIS-FACTORIAL HepG2 Assay for human Zinc Finger Protein GLI1 (AID 2282945). The following applies: HepG2, Attagene cis-factorial reporter mRNA, GLI element; actives raise or lower the signal. The essentials: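 Bidirectional curve fits relative to DMSO, using reporter mRNA levels from RT-PCR plus capillary electrophoresis. Cells were HepG2 transiently carrying cis-regulated reporter constructs, harvested 24 h after dosing.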

Assay [17] is described as follows: ATG_DR4_LXR_CIS: Attagene CIS-FACTORIAL HepG2 Assay for human Liver X Receptor (LXR), DR4 submotif (AID 2282929). Conditions: HepG2 Attagene DR4 cis-reporter, mRNA transcription; actives raise or lower the signal. Summed up:
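HepG2 cells were transiently transfected with multiple cis-regulated reporter units and dosed for 24 hours. The DR4 reporter mRNA was quantified by RT-PCR, 6-FAM labelling and capillary electrophoresis. Bidirectional fits used DMSO as baseline.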

For assay [18], the target named is Transcription factor E2F1 (Homo sapiens) (UniProt Q01094). Description: ATG_E2F_CIS: Attagene CIS-FACTORIAL HepG2 Assay for human E2F Transcription Factor 1 (AID 2282935). The following applies: HepG2 Attagene cis-reporter, E2F reporter RNA transcripts; actives raise or lower the signal. The essentials:
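Total RNA from 24 h-treated, reporter-transfected HepG2 cells undergoes DNase I treatment, oligo(dT) reverse transcription, PCR and 6-FAM primer extension before capillary electrophoresis.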

Assay [19] is described as follows: ATG_ERE_CIS: Attagene CIS-FACTORIAL HepG2 Assay for Estrogen Response Element (ERE) (AID 2282940). Conditions: HepG2 ERE cis-reporter, Attagene RNA transcript; actives raise or lower the signal. Summed up:
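Measuring endogenous transcription factor output, the assay doses transfected HepG2 cells for 24 hours and quantifies reporter transcripts by fluorescent RT-PCR and capillary electrophoresis, with DMSO as baseline.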

Several values for one entry are separate records, joined by “and”; a condition that tells them apart may be missing. Identical values can stand only once. Some structures have more than one record in an assay (separate samples or runs), and their calls can disagree. Activity calls are given as the source filed them. The calls were made as follows: active = hit-call score of the fitted dose curve at least 0.9, where 1 is the maximum; inactive = score below 0.9.

CCAAT/enhancer-binding protein beta (Homo sapiens), sequence (P17676 whole entry, looked up): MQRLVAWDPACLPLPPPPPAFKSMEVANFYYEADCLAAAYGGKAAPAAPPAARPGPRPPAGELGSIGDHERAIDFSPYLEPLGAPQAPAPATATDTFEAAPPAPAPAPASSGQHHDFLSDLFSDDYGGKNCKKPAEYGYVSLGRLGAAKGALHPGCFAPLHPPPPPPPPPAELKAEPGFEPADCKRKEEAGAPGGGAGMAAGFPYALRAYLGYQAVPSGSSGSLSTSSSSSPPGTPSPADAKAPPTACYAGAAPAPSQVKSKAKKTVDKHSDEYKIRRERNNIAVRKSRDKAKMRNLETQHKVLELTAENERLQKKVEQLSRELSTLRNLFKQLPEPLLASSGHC
Retinoic acid receptor alpha (Homo sapiens), sequence (P10276 whole entry, looked up): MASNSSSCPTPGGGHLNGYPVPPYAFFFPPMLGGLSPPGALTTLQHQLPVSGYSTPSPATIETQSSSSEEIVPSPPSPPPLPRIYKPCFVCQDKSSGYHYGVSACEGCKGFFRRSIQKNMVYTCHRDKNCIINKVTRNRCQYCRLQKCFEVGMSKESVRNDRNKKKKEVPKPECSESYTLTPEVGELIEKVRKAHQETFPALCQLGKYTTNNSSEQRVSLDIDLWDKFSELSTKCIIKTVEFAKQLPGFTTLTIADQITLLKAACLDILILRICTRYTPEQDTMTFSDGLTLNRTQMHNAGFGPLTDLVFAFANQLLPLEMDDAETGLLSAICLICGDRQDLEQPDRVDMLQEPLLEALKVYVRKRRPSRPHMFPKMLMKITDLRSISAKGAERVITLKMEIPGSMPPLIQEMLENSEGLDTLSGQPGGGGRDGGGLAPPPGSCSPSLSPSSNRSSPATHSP
Hepatocyte nuclear factor 3-beta (Homo sapiens), sequence (Q9Y261 whole entry, looked up): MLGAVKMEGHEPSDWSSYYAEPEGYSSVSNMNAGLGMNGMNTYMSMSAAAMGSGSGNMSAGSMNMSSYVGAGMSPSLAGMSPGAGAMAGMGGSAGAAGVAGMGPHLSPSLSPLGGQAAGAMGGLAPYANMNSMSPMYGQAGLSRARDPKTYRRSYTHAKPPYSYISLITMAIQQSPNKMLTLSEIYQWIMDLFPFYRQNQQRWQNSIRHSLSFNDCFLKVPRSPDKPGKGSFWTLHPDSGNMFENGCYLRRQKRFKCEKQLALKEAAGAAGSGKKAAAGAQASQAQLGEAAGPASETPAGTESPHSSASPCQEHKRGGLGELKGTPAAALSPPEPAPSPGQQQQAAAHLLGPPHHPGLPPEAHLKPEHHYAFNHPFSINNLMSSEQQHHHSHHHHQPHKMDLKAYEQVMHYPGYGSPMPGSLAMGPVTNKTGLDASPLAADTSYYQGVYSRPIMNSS
Transcription factor E2F1 (Homo sapiens), sequence (Q01094 whole entry, looked up): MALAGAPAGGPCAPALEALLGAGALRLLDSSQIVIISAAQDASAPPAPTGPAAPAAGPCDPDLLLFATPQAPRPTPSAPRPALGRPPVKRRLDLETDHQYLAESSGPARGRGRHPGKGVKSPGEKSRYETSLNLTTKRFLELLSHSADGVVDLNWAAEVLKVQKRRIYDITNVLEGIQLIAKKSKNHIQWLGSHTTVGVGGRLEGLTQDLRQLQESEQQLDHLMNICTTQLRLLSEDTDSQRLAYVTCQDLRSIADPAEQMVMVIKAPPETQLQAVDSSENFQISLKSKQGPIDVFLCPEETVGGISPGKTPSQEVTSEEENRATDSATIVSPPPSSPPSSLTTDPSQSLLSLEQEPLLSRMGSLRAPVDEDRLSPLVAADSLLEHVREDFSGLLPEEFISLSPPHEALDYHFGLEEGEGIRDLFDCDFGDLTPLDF

What is called AC50 is the midpoint of the concentration-response curve, whichever way the signal moves. For the molecule `CCNS(=O)(=O)C(F)(F)C(F)(F)C(F)(F)C(F)(F)C(F)(F)C(F)(F)C(F)(F)C(F)(F)F`, the AC50 in assay [1] was 45.3 µM (active) and 16.1 µM (active) and 15.7 µM (active); in assay [5] it was 29.9 µM (active) and 75.2 µM (active); in assay [7], 33.4 µM (active) and 63.6 µM (active) and 35.3 µM (active); in assay [8], 96.5 µM (active); in [11], 96.5 µM (active); in assay [15], 138 µM (active). In assay [16], the half-maximal activity concentration (AC50) was 96.5 µM (active). Also, the outcome in assay [2], in assay [3], in [4], in [5], in assay [6] and in assay [8] was inactive. In addition, the outcome in assay [9], in assay [10], in assay [11], in assay [12], in [13] and in [14] was inactive. Moreover, the molecule was called inactive in assay [15] and in assay [16].

Take `CCCCCCCCn1sccc1=O`: the half-maximal activity concentration (AC50) in assay [1] is 14.4 µM (active); in assay [3], 19.1 µM (active); in [7], 11.6 µM (active); in assay [11], 18.2 µM (active); in [12], 14.8 µM (active); in [14], 18.3 µM (active). For the same molecule, the half-maximal activity concentration (AC50) in assay [15] was 18.4 µM (active); in [16] it was 16.9 µM (active). The outcome in assay [2], in assay [17], in assay [4], in assay [5], in assay [6] and in assay [18] was inactive. The result in assay [9], in [10], in assay [19] and in [13] was inactive.

`COc1cc(C=O)cc2c1[C@H](COC(N)=O)[C@]1(OC(C)=O)ON2C[C@H]2[C@@H]1N2C(C)=O`: the AC50 is 33.4 µM (active) in [1]; 61 µM (active) in assay [2]; 0.0512 µM (active) in assay [17]; 0.314 µM (active) in [4]; 61.4 µM (active) in assay [5]; 33.4 µM (active) in [6]. Further, the half-maximal activity concentration (AC50) was 0.1 µM (active) in assay [9]; 51 µM (active) in assay [19]; 12.4 µM (active) in assay [12]; 62.3 µM (active) in [13]; 58.9 µM (active) in assay [14]; 10.8 µM (active) in assay [15]. Also, the result in [3], in assay [7], in assay [10], in assay [11] and in assay [16] was inactive.
